Assay results published in the supplement of paper PMC6555819.

system: LXRb homodimer (NR concentration 270 nM); assay: PBM binding z-score (relative to random genomic background probes); higher = stronger binding; sequences stand for … in GC…GCGATTGACAGCGTAGAATGAAGG
Summary of the method: (§1)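 For binding z-scores, the reference was random background probes on custom Agilent 4×180K protein-binding microarrays. These arrays were incubated 1 h with ligand-free nuclear receptor dimers in PBS pH 7.4, 2% milk, 0.02% Triton X-100, 1 mM DTT, 0.2 mg/mL BSA and 0.4 mg/ml salmon testes DNA. Fluorescence was scanned after antibody detection of each partner (one per run) and regression-normalized.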

Sequence	PBM binding z-score
CCTTAAGGGTCAAGGTTATAGCACGGGTGGTACG	0.683
GCGAGCAGGCCATTTGGGTCACTCAATGACGGGC	-1.06
CGAACTAGGTCATCTAGGACAGTGAATACATTGA	-0.144
CCAGACAGGTGAAAGGTACCTCAGTCTGGTACGC	-0.978
GCAGACAGGTAAAACGCAGGTAACTCAGGGTGGC	-0.917
CCTCGCAGGCCAATCTGGGTCACTCAAGGCTTGA	-0.638
GGAACGAGGGCATTCTAGTTGATAGCATGGCGAT	-0.166
CCTACTAGGCCATTCAGAGGTCATTGATCATATG	1.58
AGAACGACGGCACGCTGAGTTGATAGCAGAGTAG	-1.06
TCTGCTAGGTTAGTTGGTCAGCTAACGAGCTGCC	-0.0822
ATCTCTAGGTAACAAGTTCAGTGTAAGAGAGGAC	1.14
ATCGAAAGGTCGTGAGGTGAGTAGACAGAAAGGC	0.701
CCTACTGGGCCACGAAAGCTCATTGATTCAGTGA	-0.95
AGAACGAGGGCAATGAGTTGATGGCACGGGTGGC	-0.436
CCTACTGGGCCAAGGTTATTGATCAGTCAAAGCA	-0.596
CCTTACGGGTCAAGGTTTTAGCACGGGTGGTACG	-0.202
TCTTGTAGACCAATAGAGGTTAAGAAAGTGCGCT	0.292
ACAGACAGGTGAGTGAAGGTAACTTAGCTGGACG	-0.62

system: PPARa:RXRa (NR concentration 270 nM, RXRa partner concentration 90 nM); assay: as above
Summary of the method: as §1

Sequence	PBM binding z-score
TCTCGGAGGACACGATGGTCAGAGCTTTCCAGAG	-0.0198
GCTTACGGATCAAAGGTTATAGCATGAATAGAAT	4.12
CTACCAAGGTGAACAAGGTCGTCGATTACTATTC	2.77
AATACAGGGTCATCGTAGGCCAGTGTACGCACAG	5.62
CCTGCTAGGTCATGGTCAGATAATCTACAGTATG	3.64
CGAACTAGGTCAAAGGTCAAAGTCGAGCCAACCA	7.47
AATACAGGGTCATTGTAGGCCAGAGTACGCACAG	5.93
AGAATGAGGTTATACGTAGATCAGGGATGAAAGT	3.09
ATCGAAAGGTCGAGGTGAGTTTAGAGAAAGGGAA	4.5
TGAATGAGGTGATAAGATCAGGGAACGTTGCAAA	1.08
ATCGAAAGGTCGAAGGTTAGTATACCCACCCGAA	4.71
TCATATAGGTAAAGGGTGAAAGTCGGTGTGGTAA	4.48
CCTTACGGGTCAAGGTTATAGCGCGGGTGGTACG	5.04
CATCCAAGGTCAGAGAGGTCAGTGAATGCCGAGT	5.23
CCTTACGGGGCACTGACAGGTTATAGCATTTGGA	0.455
TGAATGAGGTTAAAAATCAGGGAACGTGGCGTCG	2.87
TTACCAAGGTGAAAGGTTGTTGATGCACGCCTTG	3.78
CCTAGCAGGCCCGGGTCACTCAAGCATTTCGCTT	2.17
AGTCAAAGTTCACCAGGTAACGTAAGATTCAGCT	5.19
TCTTGTAGATCAAGCCGGTTAAGAAAGCCTGAGT	0.538

Sequence	PBM binding z-score
TCGAGTAGGTTAGGGGCCTTCAGAATGGCGTCGA	0.54
GCTGGGAGGACAAGGTCAGAGCTTTGTCCGTAGA	2.47
CCTTAAGGGTCAAGGTTATAGCACGGGTGGTACG	5.86
GCGAGCAGGCCATTTGGGTCACTCAATGACGGGC	1.37
CGAACTAGGTCATCTAGGACAGTGAATACATTGA	4.72
CCAGACAGGTGAAAGGTACCTCAGTCTGGTACGC	2.28
GCAGACAGGTAAAACGCAGGTAACTCAGGGTGGC	-0.183
CCTCGCAGGCCAATCTGGGTCACTCAAGGCTTGA	3
GGAACGAGGGCATTCTAGTTGATAGCATGGCGAT	1.21
CCTACTAGGCCATTCAGAGGTCATTGATCATATG	4.04
AGAACGACGGCACGCTGAGTTGATAGCAGAGTAG	-0.667
TCTGCTAGGTTAGTTGGTCAGCTAACGAGCTGCC	0.052
ATCTCTAGGTAACAAGTTCAGTGTAAGAGAGGAC	1.52
ATCGAAAGGTCGTGAGGTGAGTAGACAGAAAGGC	4.93
CCTACTGGGCCACGAAAGCTCATTGATTCAGTGA	-0.132
AGAACGAGGGCAATGAGTTGATGGCACGGGTGGC	1.25
CCTACTGGGCCAAGGTTATTGATCAGTCAAAGCA	1.78
CCTTACGGGTCAAGGTTTTAGCACGGGTGGTACG	4.56
TCTTGTAGACCAATAGAGGTTAAGAAAGTGCGCT	2.14
ACAGACAGGTGAGTGAAGGTAACTTAGCTGGACG	-0.0817

system: PPARg:RXRa (NR concentration 180 nM, RXRa partner concentration 90 nM); assay: as above
Summary of the method: as §1

Sequence	PBM binding z-score
TCTCGGAGGACACGATGGTCAGAGCTTTCCAGAG	-0.18
GCTTACGGATCAAAGGTTATAGCATGAATAGAAT	5.77
CTACCAAGGTGAACAAGGTCGTCGATTACTATTC	1.41
AATACAGGGTCATCGTAGGCCAGTGTACGCACAG	6.48
CCTGCTAGGTCATGGTCAGATAATCTACAGTATG	2.85
CGAACTAGGTCAAAGGTCAAAGTCGAGCCAACCA	14.1
AATACAGGGTCATTGTAGGCCAGAGTACGCACAG	6.15
AGAATGAGGTTATACGTAGATCAGGGATGAAAGT	2.07
ATCGAAAGGTCGAGGTGAGTTTAGAGAAAGGGAA	3.03
TGAATGAGGTGATAAGATCAGGGAACGTTGCAAA	0.727
ATCGAAAGGTCGAAGGTTAGTATACCCACCCGAA	4.46
TCATATAGGTAAAGGGTGAAAGTCGGTGTGGTAA	7.16
CCTTACGGGTCAAGGTTATAGCGCGGGTGGTACG	4.54
CATCCAAGGTCAGAGAGGTCAGTGAATGCCGAGT	4.13
CCTTACGGGGCACTGACAGGTTATAGCATTTGGA	0.465
TGAATGAGGTTAAAAATCAGGGAACGTGGCGTCG	1.72
TTACCAAGGTGAAAGGTTGTTGATGCACGCCTTG	5.72
CCTAGCAGGCCCGGGTCACTCAAGCATTTCGCTT	-0.225
AGTCAAAGTTCACCAGGTAACGTAAGATTCAGCT	6.96
TCTTGTAGATCAAGCCGGTTAAGAAAGCCTGAGT	-0.597

Sequence	PBM binding z-score
TCGAGTAGGTTAGGGGCCTTCAGAATGGCGTCGA	0.638
GCTGGGAGGACAAGGTCAGAGCTTTGTCCGTAGA	0.399
CCTTAAGGGTCAAGGTTATAGCACGGGTGGTACG	5.81
GCGAGCAGGCCATTTGGGTCACTCAATGACGGGC	0.6
CGAACTAGGTCATCTAGGACAGTGAATACATTGA	7.33
CCAGACAGGTGAAAGGTACCTCAGTCTGGTACGC	3.4
GCAGACAGGTAAAACGCAGGTAACTCAGGGTGGC	0.515
CCTCGCAGGCCAATCTGGGTCACTCAAGGCTTGA	1.74
GGAACGAGGGCATTCTAGTTGATAGCATGGCGAT	0.871
CCTACTAGGCCATTCAGAGGTCATTGATCATATG	3.11
AGAACGACGGCACGCTGAGTTGATAGCAGAGTAG	0.557
TCTGCTAGGTTAGTTGGTCAGCTAACGAGCTGCC	-0.648
ATCTCTAGGTAACAAGTTCAGTGTAAGAGAGGAC	1.37
ATCGAAAGGTCGTGAGGTGAGTAGACAGAAAGGC	3.83
CCTACTGGGCCACGAAAGCTCATTGATTCAGTGA	1.08
AGAACGAGGGCAATGAGTTGATGGCACGGGTGGC	1.29
CCTACTGGGCCAAGGTTATTGATCAGTCAAAGCA	2.64
CCTTACGGGTCAAGGTTTTAGCACGGGTGGTACG	4.23
TCTTGTAGACCAATAGAGGTTAAGAAAGTGCGCT	0.00378
ACAGACAGGTGAGTGAAGGTAACTTAGCTGGACG	0.693
